Source: the supplement of paper PMC6555819

Tests used:
Test in all cases: PBM binding z-score (relative to random genomic background probes); higher = stronger binding; sequences stand for … in GC…GCGATTGACAGCGTAGAATGAAGG
[1] = tested on: PPARg:RXRa DBDmut IVT, anti-RXR (DBD mutation: RXRa K156A/R161A, NR concentration 270 nM, RXRa partner concentration 90 nM)
Method in brief: (§1)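 Random background probes are the reference for binding z-scores. These scores derive from regression-normalized fluorescence on custom Agilent 4×180K protein-binding microarrays incubated 1 h with ligand-free nuclear receptor dimers. Binding was detected with antibodies against each partner (one per run).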

[2] = tested on: PPARg:RXRa IVT, anti-PPARg (NR concentration 270 nM, RXRa partner concentration 90 nM)
Method in brief: as §1

[3] = tested on: PPARg DBDmut:RXRa IVT, anti-PPARg (DBD mutation: PPARg1 K132A/R137A, NR concentration 270 nM, RXRa partner concentration 90 nM)
Method in brief: as §1

[4] = tested on: PPARg DBDmut IVT, anti-PPARg (DBD mutation: PPARg1 K132A/R137A, NR concentration 270 nM)
Method in brief: as §1

[5] = tested on: PPARg homodimer (NR concentration 180 nM)
Method in brief: as §1

[6] = tested on: PXR:RXRa (NR concentration 270 nM, RXRa partner concentration 90 nM)
Method in brief: as §1

[7] = tested on: PXR homodimer (NR concentration 270 nM)
Method in brief: as §1

[8] = tested on: RARa:RXR (NR concentration 270 nM, RXRa partner concentration 90 nM)
Method in brief: as §1

[9] = tested on: RARa homodimer (NR concentration 270 nM)
Method in brief: as §1

[10] = tested on: RARb:RXRa (NR concentration 270 nM, RXRa partner concentration 90 nM)
Method in brief: as §1

[11] = tested on: RARb homodimer (NR concentration 270 nM)
Method in brief: as §1

[12] = tested on: RARg:RXRa (NR concentration 270 nM, RXRa partner concentration 90 nM)
Method in brief: as §1

[13] = tested on: RARg homodimer (NR concentration 270 nM)
Method in brief: as §1

[14] = tested on: RXRa DBDmut IVT, anti-RXR (DBD mutation: RXRa K156A/R161A, NR concentration 90 nM)
Method in brief: as §1

[15] = tested on: RXRa homodimer (NR concentration 180 nM)
Method in brief: as §1

[16] = tested on: THRa:RXRa (NR concentration 90 nM, RXRa partner concentration 90 nM)
Method in brief: as §1

[17] = tested on: THRa homodimer (NR concentration 90 nM)
Method in brief: as §1

[18] = tested on: VDR homodimer (NR concentration 270 nM)
Method in brief: as §1

Sequence	PBM binding z-score [1]	PBM binding z-score [2]	PBM binding z-score [3]	PBM binding z-score [4]	PBM binding z-score [5]	PBM binding z-score [6]	PBM binding z-score [7]	PBM binding z-score [8]	PBM binding z-score [9]	PBM binding z-score [10]	PBM binding z-score [11]	PBM binding z-score [12]	PBM binding z-score [13]	PBM binding z-score [14]	PBM binding z-score [15]	PBM binding z-score [16]	PBM binding z-score [17]	PBM binding z-score [18]
CTCGAAAGGTCGTGCTCAGGTGTGTATACCAAAC	0.974	2.05	0.571	-0.156	3.36	3.32	0.146	4.07	-0.478	3.99	2.72	4.45	3.62	2.5	4.71	3	0.4	0.893
CAAACTAGGTCACCGGAATGTCAAAGTCCGCATG	8.65	9.1	5.11	2.79	2.69	2.31	-0.000286	3.53	0.651	4.37	4.04	5.43	5.46	1.81	3.7	3.71	2.04	0.883
GCTGCTAGGTCAGGTTGGTCAGTTAACGGGTACG	2.8	2.15	-1	-0.445	0.781	0.391	0.149	0.719	-0.401	3.21	2.75	2.59	3.38	0.795	1.02	2.03	1.2	0.71
CCTCGGAGGACAACAGGACGTCAGAGCTGCCAGA	-0.431	-0.589	-0.661	-1.48	-0.0308	-0.587	-0.482	-0.32	-0.489	0.92	0.189	0.272	1.12	0.0264	-0.244	0.648	-0.377	-0.354
TCTTGTAGATCAAGCGGGTTAAGAAAGCCTGAGT	1.69	0.202	-0.333	-0.182	-0.174	0.313	-0.037	0.0624	-0.21	0.093	0.106	-0.294	-0.546	0.628	0.204	0.221	-0.488	-0.0254
TCGAGTAGGTCACCAATGGGGCATTCAGCTTTCT	5.54	6.57	0.462	0.45	1.71	2.42	-0.543	3.13	-0.919	3.84	3.59	5.11	4.61	0.972	3.44	2.42	-0.0324	0.0095
TAGCCTAGGTCATGCGGGCCAGTATTGTGTCGGC	1.92	3.17	-0.152	-1.19	0.001	1.34	-0.847	1.82	-1.27	3.69	3.12	3.74	4.11	0.382	2.52	3.05	1.08	0.379
